# The whole screen tested about 380,000 compounds, of which about 4,000 (1.1%) were called active. Not shown: some 3% with an inconclusive outcome. This excerpt belongs to a sample that is enriched for actives. Values without a mark were called inactive. Calls come from the whole dose curve; as a rule, active = well fitted activation curve with a large enough effect; inconclusive = small, poorly fitted or top-dose-only effect; inactive = no such curve, though single readings can be large or run the other way.
# Experiment: qHTS Assay to Identify Small Molecule Activators of BRCA1 Expression; note: nearly all actives have a fitted effect of over 80% in size
# Conditions: MCF7-BRCA1-FFLuc reporter, luminescence, 48 h; series mostly up to 46.1 µM; activation: at the top concentration
# From the text: Functionally, BRCA1 has been implicated in a wide array of cellular activities, including DNA damage repair, cell-cycle checkpoint control, growth inhibition, apoptosis, transcriptional regulation, chromatin remodeling, protein ubiquitylation, and mammary stem cell self-renewal and differentiation. Reduction in BRCA1 levels is associated with an increase in tumor growth and resistance to anti-estrogenic agents, such as tamoxifen, while an increase in BRCA1 expression leads to cell growth arrest and apoptosis. […] The frequent loss of BRCA1 expression in invasive breast cancers in the absence of somatic mutation has been attributed to numerous mechanisms, including hypermethylation of the BRCA1 promoter, exaggerated ubiquitylation of BRCA1 protein, and improper intracellular localization. […] Basal-like breast cancers (BLBCs) are associated with an aggressive clinical course, resistance to chemotherapy, and typically lack expression of estrogen receptor (ER), progesterone receptor (PR), and epidermal growth factor receptor 2 (HER2). BLBCs account for 10-17% of all breast cancers, have few therapeutic options, and are considered the biggest unmet need in the treatment of breast cancer. Conversely, tumors which maintain expression of functional BRCA1 are almost uniformly luminal type cancers, and are accordingly associated with more indolent clinical courses, responsiveness to endocrine therapies, and improved survival.
# As such, it is possible that an increase in BRCA1 expression would enable cellular differentiation and restore tumor suppressor function, resulting in delayed tumor growth and less aggressive, more treatable breast cancers. The long term goal of this proposal is to develop a novel prevention or therapeutic agent for breast cancer patients. To accomplish this goal, the overall objective of this proposal is to access the resources provided by the NIH Molecular Libraries Roadmap Initiative and the Molecular Libraries Probe Production Centers Network (MLPCN) to discover and develop new chemical activator probes that will increase BRCA1 expression and function.
# NIH Molecular Libraries Probe Production Network [MLPCN]
# NIH Chemical Genomics Center [NCGC]
# PI Name: Lisa Harlan-Williams, University of Kansas Medical Center
# 5microl of MCF7-BRCA1-FFLuc cell suspension (400 cells/microl in phenol-red free MEM) are dispensed into Greiner white solid bottom 1536-well assay plates, yielding a final well density of 2000 cells/well. Plates are incubated for 2 hours at 37 degrees C in 5% humidified CO2 to allow cell attachment. Compounds are then transferred via Kalypsys pin tool equipped with 1536-pin array (10nl slotted pins, V&P Scientific, San Diego, CA). The plates are then incubated at 37 degrees C in 5% humidified CO2 for 48 hours. The NCGC in-house luciferase substrate reagent, Buglite, is then added (2.5microl) and plates incubated for 15 minutes, before being transferred to a ViewLux high-throughput CCD imager (PerkinElmer) wherein single end-point measurements of luminescence are acquired using a clear filter. The positive control compound, genistein, will be pinned into dedicated control columns on each plate, including a 16-point 1:3 titration in duplicate, as well as a 10microM maximum activation control, allowing for the normalization of screening activity. DMSO will be pinned into a separate column as a negative control.
# All screening operations will be performed on a fully integrated robotic system (Kalypsys, San Diego, CA) containing one RX-130 and two RX-90 anthropomorphic robotic arms (Staubli, Duncan, SC). Library plates will be screened starting from the lowest and proceeding to the highest concentration. Vehicle-only plates, with DMSO being pin-transferred to columns 5-48, will be inserted uniformly at the beginning and the end of each library in order to monitor and record any shifts in the background, which can be affected by reagent dispensers or loss in enzyme activity over time. […]
# Potency is the fitted concentration of half-maximal effect.
SMILES,activation [%],Potency
CC(C)c1ccc(C(=O)NCCCc2ccccc2)cc1,,10 µM (active)
O=C(Cn1nc(CNc2ccc(Cl)cc2)[n+]2c1CCCCC2)c1ccc(Cl)cc1,-38.8,
CCCCOc1ccc(C(=O)Nc2cccc(-c3nc4ccccc4o3)c2C)cc1,-3.11,
Cc1cc(NC(=O)c2ccc(-c3ccc(Cl)cc3)o2)cc(-c2nc3ncccc3o2)c1O,16.6,
COc1c(Cl)cc(Cl)cc1C(=O)Nc1cccc2cccnc12,-37.4,
Cc1ccc(-c2ccc(C3=CC(=O)CC(C)(C)C3=O)cc2)cc1,,2.24 µM (active)
CCOc1ccc(OCC)c(NS(=O)(=O)c2ccc3[nH]c(=O)ccc3c2)c1,9,
Cc1ccc(-n2c(SCC(=O)N3CCC(C(=O)O)CC3)nc3ccccc3c2=O)cc1C,,4.47 µM (active)
C=CCNC(=O)c1cc(-c2ccccc2O)on1,,5.62 µM (active)
COc1ccc(NC(=O)c2ccc3nc(C(C)C)oc3c2)cc1OC,43.9,
Cn1cc([N+](=O)[O-])c(C(=O)Nc2ccc3c(c2)OCCO3)n1,78.5,
CCN(CC(=O)NCCc1ccccc1)S(=O)(=O)c1ccc(C)cc1,-8.5,
COc1ccc(C2NC(=O)N(C)C3=C2C(=O)N(c2ccc(C(=O)O)cc2)C3)cc1 (stereo not drawn),8.52,
COc1ccccc1CNC(=O)CCCn1c(=O)c2ccccc2n(CC(=O)Nc2ccc(C)cc2Cl)c1=O,-11.4,
Cc1cc(C)c2nc(NC(=O)C3CCCO3)sc2c1 (stereo not drawn),,15.8 µM (active)
COc1cc(OC)c(N(C)C(=O)c2cc3c(=O)oc4ccccc4c3s2)cc1Cl,0.945,
COc1ccc(-c2cc(NCc3ccc(F)cc3)n3cnnc3n2)cc1,11.7,
Cc1nc2ccc(NC(=O)C3CCCCC3)cc2s1,22.7,
COc1ccccc1CNc1ccc(-c2nc(-c3ccccc3C)no2)cc1[N+](=O)[O-],3.58,
C/C(=N\Nc1cccc(C(=O)O)c1)c1ccc2c(c1)Nc1ccccc1S2,,7.08 µM (active)
CC(=O)Nc1ccc2nc(SCCOc3cc(C)cc(C)c3)sc2c1,0.227,
CCCN(C(=O)Cn1cc(S(=O)(=O)N2CCN(c3ccccc3F)CC2)c2ccccc2c1=O)c1cccc(C)c1,-2.67,

SMILES,activation [%],Potency
O=C(OCc1ccc(-c2ccccc2)cc1)c1cccc(O)c1,83.1,
CCc1c(O)nc(SCC(=O)N2CCCCC2)n(-c2ccccc2C)c1=O,6.28,
C/C(=N/NC(=S)Nc1ccccc1)c1ccc2c(c1)OCO2,54,
COc1ccc(COC(=O)c2n[nH]c3ccccc23)cc1F,,14.1 µM (active)
O=C(Nc1ccc2nc3n(c(=O)c2c1)CCCC3)c1ccc(Cl)nc1,-1.17,
COc1ccc(NC(=O)CSc2ccc(-c3ccco3)nn2)c(OC)c1,-0.876,
COc1ccc(N(CC(=O)NC(C)(C)C)C(=O)c2ccco2)cc1,1.11,
COc1ccc2cc(-c3nc(Cl)c4c5c(sc4n3)CC(C)CC5)c(=O)oc2c1 (stereo not drawn),29.2,
COc1cc(OC)c(C(=O)NNC(=O)c2ccccc2-n2cccc2)cc1OC,-4.17,
COc1ccc(Cn2c(C(=O)O)c(CNCCc3cccs3)c3ccc(OC)cc32)cc1,0,
COc1cc(C(=O)Nc2ccc(OCc3cc(=O)n4cc(C)sc4n3)cc2)cc(OC)c1OC,5.16,
CC1CN(C(=O)c2cc(COc3c(F)cccc3F)on2)CCN1C (stereo not drawn),53.8,
O=C(Nc1cccc(Cl)c1N1CCOCC1)c1ccc2c(c1)OCCO2,0.06,
COc1ccc(S(=O)(=O)n2nc(C)c(S(=O)(=O)N3CCCCCC3)c2C)cc1,11.7,
CCC(C)c1ccc(NC(=O)COC(=O)C2CCCC2)cc1 (stereo not drawn),63.6,
Cc1ccc(S(=O)(=O)N2CCCCC2)cc1NC(=O)c1cccnc1,-7.67,
Cc1ccc(NC(=S)NC2CCCC2)cc1,,10 µM (active)
Cc1cc(C(=O)COc2ccc(Br)cc2F)c(C)n1C1CC1,45.1,
CC(C)C[C@H](NC(=O)NCCc1ccc(Cl)cc1)C(=O)O,-20.5,
Cc1ccc(OCCCC(=O)Nc2ccc3c(c2)OCCO3)cc1,22.6,
CC(C)Cc1cc(C(=O)NCCc2ccccc2)no1,,5.01 µM (active)
COc1ccccc1CNCc1ccc(C(=O)O)s1,-0.687,

SMILES,activation [%],Potency
CN(C(=O)CSc1nc2ccccc2n1Cc1ccccc1C#N)c1ccccc1,0,
COc1cc(OC)c(C(=O)Nc2ccc(N(C)C)cc2)cc1OC,,8.91 µM (active)
O=C(NCc1ccccc1)C1CCN(S(=O)(=O)c2ccc3[nH]c(=O)ccc3c2)CC1,-1.38,
O=C(NCc1ccc(Cl)cc1)C1CCN(S(=O)(=O)c2cccs2)CC1,-3.74,
O=S(=O)(c1cccc(C(F)(F)F)c1)N1CCN(c2nc(-c3cccs3)nc3ccccc23)CC1,14.8,
Cc1cccc(NC(=O)Cc2ccc(Br)cc2)n1,,8.91 µM (active)
CCS(=O)(=O)n1nc(-c2ccccc2)nc1SCc1ccccc1,,3.98 µM (active)
OCCNc1ncnc2oc(-c3ccco3)c(-c3ccco3)c12,-32.8,
CCN(CC)/[N+]([O-])=N/OCOC(=O)Cc1c(C)n(C(=O)c2ccc(Cl)cc2)c2ccc(OC)cc12,-16,
COc1ccc(-c2ocnc2C(=O)Nc2ccc3c(c2)CCC3)cc1,43,
Cc1ccc(NC(=O)c2cc3ccccc3o2)cc1,,12.6 µM (active)
O=C(CN1CCC(NC(=O)Nc2ccccc2)CC1)Nc1cccc([N+](=O)[O-])c1,-1.04,
C/C(=N\NC(=S)NC1CCCCC1)c1ccc(C)o1,41.7,
CCc1nnc(NC(=O)c2cccs2)s1,,12.6 µM (active)
O=C(CNC(=O)c1ccco1)NNC(=O)c1ccc(Br)cc1,-2.34,
COc1ccc(NC(=O)CCNS(=O)(=O)c2ccc3c(c2)CCCC(=O)N3)cc1Cl,0,
CC(C)CC(=O)Nc1ccc(Cc2ccncc2)cc1,-0.517,
CCOc1cccc(OCCCOc2cccc3cccnc23)c1,24.7,
O=C(NCCc1ccccc1)Oc1ccc(Cl)cc1,,12.6 µM (active)
COc1ccc(CCNC(=O)CCCn2c(=O)c3ccccc3n(Cc3ccc(C)cc3)c2=O)cc1OC,4.93,
Cc1ccccc1CN1CCC(CNC(=O)c2c(C)oc3ncnc(N4CCCCC4)c23)CC1,0,
CC(C)(C(=O)NO)c1ccccc1,28.4,

SMILES,activation [%],Potency
CCN(CC)S(=O)(=O)c1ccc2c(c1)c(=O)c(C(=O)N1CCN(c3cccc(Cl)c3)CC1)cn2C,1.45,
CC(=O)Nc1cccc(/C(C)=N/NC(=O)c2c(-c3ccccc3Cl)noc2C)c1,-35.1,
COc1cccc(C(O)Cc2nc3ccccc3n2C)c1OC (stereo not drawn),43,
CC1CCN(Cc2nc(-c3ccc(Cl)cc3)no2)CC1,,8.91 µM (active)
CN(C)S(=O)(=O)c1cc(C(=O)Nc2ccn(C)n2)c(Cl)cc1Cl,-1.4,
O=C(Nc1ccc2nc(SCC(=O)N3CCc4ccccc43)sc2c1)c1ccccc1F,1.78,
CC1CCN(C(=S)c2ccc(-c3ccc(Cl)cc3Cl)o2)CC1,71.8,
O=C(Nc1cc(-c2nc3ccccc3o2)ccc1Cl)c1cc([N+](=O)[O-])ccc1N1CCOCC1,10.8,
C/C(=C\C(=O)c1cccnc1)Nc1ccc(C)c(C)c1,,12.6 µM (active)
Cc1ccc(CN(C(=O)c2ccccc2[N+](=O)[O-])c2ccccn2)cc1,0,
CCCCC(=O)Nc1ccc2c(c1)OCCO2,,7.08 µM (active)
Cc1cnc(C(=O)OCC(=O)N2CCc3ccccc32)cn1,45.7,
CCOc1ccc(C(O)Cc2nc3ccccc3n2C)cc1 (stereo not drawn),,12.6 µM (active)
CCOC(=O)c1c(C)[nH]c(C)c1S(=O)(=O)N1CCCC(C(=O)NCc2ccccc2Cl)C1 (stereo not drawn),-3.4,
CC(C)CC(=O)NC(=S)NNC(=O)c1cccc([N+](=O)[O-])c1,-31.6,
Cc1cc(/C=C2/SC(=O)N(CC(=O)OC(C)C)C2=O)c(C)n1C,,2.51 µM (active)
OC(CBr)C[n+]1cccc2cc(Br)ccc21 (stereo not drawn),-19.2,
Cc1cccc(NC(=O)CSc2nnc(CCCCCNC(=O)OC(C)(C)C)o2)c1C,-6.49,
CCOc1ccc(NC(=O)Nc2cc(C)on2)cc1,,7.94 µM (active)
O=C1N/C(=N\N=C\c2ccco2)SC1Cc1ccc(F)cc1 (stereo not drawn),-4.99,
Cc1cccc(C(=O)OC(C)CN2CCCC2)c1 (stereo not drawn),-7.76,
COc1ccc(CCn2c3c(c(=O)[nH]c2=S)CN(C(C)C)CN3)cc1OC,-12.2,

SMILES,activation [%],Potency
Cc1ccc(C)c(C(C)NC(=O)C2CCCO2)c1 (stereo not drawn),-7.33,
Cc1ccc(Cn2c(=O)n(CCCC(=O)NCc3ccccc3Cl)c(=O)c3ccccc32)cc1,0,
COc1cc2c(=O)c(S(=O)(=O)c3ccc(C(C)C)cc3)cn(Cc3ccccc3C)c2cc1OC,-43.2,
CC(C)CC(=O)NC(=S)Nc1ccc(F)cc1F,46.9,
CN(CC(=O)Nc1cccc(C(F)(F)F)c1)S(=O)(=O)c1cccs1,14.2,
CCC(=O)Nc1ccc(C(=O)Nc2cc(C)on2)cc1,78.7,
CCCCN1CC(c2nc3ccccc3n2CCCCOc2ccc(C)cc2C)CC1=O (stereo not drawn),-27.3,
Cc1cc(NC(=O)Nc2c[nH]c(=O)[nH]c2=O)ccc1Br,10,
Cc1nc2ccc(S(=O)(=O)NC(C(=O)NCc3ccccc3Cl)C(C)C)cc2s1 (stereo not drawn),12.6,
Cc1ccc(NC(=O)CSCC(=O)NC2CCCCC2)cc1,17.2,
Oc1ccc(-c2cccc(-c3ccc(O)cc3)c2)cc1,,10 µM (active)
CCCCCCOC(=O)NCC(O)c1ccccc1 (stereo not drawn),,2.82 µM (active)
O=C(COC(=O)c1ccccn1)NNC(=O)c1ccc([N+](=O)[O-])cc1,0.358,
Cc1ccc(CNS(=O)(=O)c2ccc(C(=O)N(C)C)s2)cc1,-1.32,
CC(C)(C)c1ccc(CN2C(=O)c3ccccc3S2(=O)=O)cc1,69.5,
CN(C)c1ccc(C(CC(=O)O)C(=O)O)cc1 (stereo not drawn),-8.28,
CN1CCN(/[N+]([O-])=N/Oc2ccc([N+](=O)[O-])cc2[N+](=O)[O-])CC1,-3.67,
COc1ccc(/C=C/c2ccnc3ccccc23)cc1OC,-23.9,
Cc1ccc(NC(=O)c2oc3ccccc3c2NC(=O)Cc2cccs2)cc1,15.5,
CCc1ccc(CNCc2c(C(=O)O)n(Cc3ccc(F)cc3Cl)c3cc(OC)ccc23)cc1,-23.5,
